Screening data (PubChem BioAssay)
Hits are enriched below; roughly 3.5% of the tested compounds scored in any of these assays.
MITF primary: human MITF inhibition, primary screen; O75030; 650,000 compounds, 0.91% hits; inhibition, % at 2.6 µM; AlphaScreen MITF homodimerization, bead proximity signal; in the data active means inhibition above about 50%;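 further: 0% = vehicle wells with protein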
Target sequence (O75030 whole entry, looked up): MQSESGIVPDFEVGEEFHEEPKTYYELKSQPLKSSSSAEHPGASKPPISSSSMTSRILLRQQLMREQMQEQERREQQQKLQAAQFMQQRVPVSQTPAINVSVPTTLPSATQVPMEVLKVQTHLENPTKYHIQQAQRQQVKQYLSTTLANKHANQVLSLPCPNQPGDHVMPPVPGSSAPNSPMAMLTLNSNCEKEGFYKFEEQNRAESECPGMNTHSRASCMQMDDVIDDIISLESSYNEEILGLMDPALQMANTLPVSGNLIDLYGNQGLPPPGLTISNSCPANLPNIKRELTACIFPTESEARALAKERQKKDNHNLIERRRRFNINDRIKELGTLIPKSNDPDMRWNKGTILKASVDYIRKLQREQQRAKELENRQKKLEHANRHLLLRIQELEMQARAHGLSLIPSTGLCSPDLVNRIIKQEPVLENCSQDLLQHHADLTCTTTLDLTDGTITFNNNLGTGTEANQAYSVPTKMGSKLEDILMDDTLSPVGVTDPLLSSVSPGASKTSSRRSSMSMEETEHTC
GPR151 ag: human GPR151 activation. Q8TDV0. PathHunter beta-arrestin GPR151 cells, luminescence. activation, % at 11.2 µM. 650,000 compounds, 1% hits. AID 1508602; in the data active means activation above about 4.9%;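 further: 0% = median of compound wells and 100% = cells with positive control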
TEAD-YAP inh: TEAD-YAP interaction inhibition. 640,000 compounds, 1.4% hits. AID 1259422. inhibition, % at 9.12 µM. HEK-TIYL cells, TEAD-Gal4/YAP UAS-luciferase luminescence; in the data active means inhibition above about 32%;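 further: 0% = median of test compound wells and 100% = reference inhibitor wells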
FBW7 activator: human FBW7 E3 ligase activation, primary screen | AID 1259310 | 650,000 compounds, 0.13% hits | AlphaScreen FBW7–phospho-cyclin E peptide binding, activator screen | Q969H0 | normalized activity (activation), % at 26.1 µM; in the data active means normalized activity above about 1.9%;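 further: purified mutant Fbw7 with reduced substrate affinity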
GPR151 conf act: human GPR151 activation, confirmation screen; shares compounds with GPR151 ag; GPR151 PathHunter beta-arrestin cells, luminescence, 90 min; % of EA-reagent control over plate median; activation, % at 11.2 µM; 6,700 tested, under 10 active;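 active means mean percent activation across replicates above the confirmation screen cutoff of 4.91%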
GPR119 ag: activates human GPR119 in a GPR151 counter-screen | 6,700 compounds, 0.3% hits | activation, % at 11.2 µM | AID 1508611 | GPR119 PathHunter beta-arrestin cells, luminescence, 90 min; 0 = compound-well median, 100 = enzyme-acceptor control | shares compounds with GPR151 ag;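 active means mean percent activation in the counterscreen above 29.09%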;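 further: counterscreen on off-target GPR119 to flag nonselective hits from the GPR151 activator screen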
Numbers without * were called inactive; nt = not tested or not shown; ! = a repeat was not active.

SMILES | MITF primary | GPR151 ag | TEAD-YAP inh | FBW7 activator | GPR151 conf act | GPR119 ag
Cc1ccnc(SCC(=O)N2CCc3ccccc32)n1 | -6 | 5.4* | -40 | 0 | 0 | 9
O=C(O)c1ccc2nc(N3CCCCC3)sc2c1 | 0 | -6 | -19 | 0 | nt | nt
COc1ccccc1/C=N/NC(=O)c1[nH]c(C)c(C(=O)N/N=C/c2ccccc2OC)c1C | -2 | 0 | 1 | 0 | nt | nt
CCc1ccccc1NC(=O)CCCC(=O)OCC(=O)c1ccc([N+](=O)[O-])cc1 | 7 | 5.5* | -5 | 0 | 1 | -6
Cc1c(NC(=O)c2ccc(OCc3c(F)cccc3Cl)cc2)c(=O)n(-c2ccccc2)n1C | 4 | 8.3* | 5 | 0 | 2 | -2
CN(Cc1cccc(C(=O)NCCCCCCNS(=O)(=O)c2cccc3c(N(C)C)cccc23)c1)C(=O)Nc1ccc(-c2cn[nH]c2)cc1 | 19 | 5.7* | 21 | 3.1* | 0 | 9
COc1ccc(-c2cc(C(F)(F)F)nc(S(=O)(=O)CCC(=O)NC(C)C)n2)cc1 | 4 | -1 | 0 | 0 | nt | nt
CC(C)N1C(=O)C(O)(CC(=O)c2ccc3ccccc3c2)c2ccccc21 (stereo unspecified) | 6 | 6.2* | 2 | 0 | -1 | -9
O=C(NNC(=S)NCc1ccccc1)c1ccc(Br)o1 | 3 | 6.3* | 7 | 0 | -1 | -3
CCOC(=O)N1CCN(Cc2cccc(C)c2)CC1 | 15 | 0 | 5 | 0 | nt | nt
COc1ccc(-c2noc(CSc3ccccc3)n2)cc1 | -2 | -1 | -54 | 1 | nt | nt
O=c1cnnc(N/N=C/C=C/c2ccccc2)[nH]1 | 43 | 3 | -9 | 0 | nt | nt
CC1c2cccn2CCN1C1CCN(c2ccc(C(=O)NCc3cccnc3)cc2)CC1 (stereo unspecified) | 9 | -1 | 5 | 0 | nt | nt
CN(Cc1ccccc1)C(=O)c1nc2ccccn2c1CN1CCCC(O)C1 (stereo unspecified) | 0 | 1 | 13 | 0 | nt | nt
COc1ccc(CCN2CCC(Nc3nc4ccccc4n3Cc3ccc(F)cc3)CC2)cc1 | -3 | 9.2*! | 5 | 0 | 2 | -1
Cc1ccccc1-n1c(O)c(C=NCCCC(C)C)c(=O)[nH]c1=O | -3 | 8.5* | 10 | 0 | 0 | 13
COC(=O)CN1C(=O)S/C(=C/c2ccco2)C1=O | 20 | 7.0* | 2 | 0 | 2 | -13
Cc1cc(Br)ccc1NC(=O)c1ccc(C#N)cc1F | -14 | 13* | -6 | 0 | -1 | 6
CCOC(=O)c1c(NC(=O)c2ccc([N+](=O)[O-])cc2)sc(C(=O)OC)c1C | -2 | 5.3* | 6 | 0 | 0 | -11
Cc1cc2ccccc2cc1Cn1c(-n2ccnc2)nc2c1c(=O)n(C)c(=O)n2C | 2 | 1 | 6 | 0 | nt | nt
O=C1CCCN1CCCNc1cc(Cl)ncn1 | 9 | 0 | 5 | 0 | nt | nt
CCN1CC(CNC(=O)c2ccc(OC3CCN(CCc4ccccc4)CC3)cc2)CC1=O (stereo unspecified) | -12 | -2 | 6 | 0 | nt | nt
O=C1c2cc3ccccc3cc2C(=O)N1Cc1ccco1 | 17 | 5.8* | 9 | 0 | 0 | -8
COC(=O)c1ccc(OCCN2CCOCC2)cc1 | -5 | 2 | -20 | 0 | nt | nt
CCOC(=O)C1CCN(C(c2ccco2)c2sc3nc(C)nn3c2O)CC1 (stereo unspecified) | -6 | 1 | 7 | 0 | nt | nt
SMILES | MITF primary | GPR151 ag | TEAD-YAP inh | FBW7 activator | GPR151 conf act | GPR119 ag
O=C(/C=C/c1c(F)cccc1Cl)NCCN1CCOCC1 | -5 | 6.2* | -3 | 0 | -1 | -12
O=C1N(C2Cc3ccccc3C2)C[C@@H]2C[C@@H](c3ccccc3F)N3CCC[C@@]123 | -1 | 15* | 3 | 0 | 0 | -5
CS(=O)(=O)Nc1ccc(C(=O)Nc2ccccc2C(=O)NCCc2ccccc2)cc1 | 1 | 0 | -24 | 0 | nt | nt
Cc1cccc(-n2cc(-c3ccccc3)c3c(NCCc4ccccc4)ncnc32)c1 | 2 | 6.0* | -5 | 0 | 0 | 9
CC(C)NC(=O)c1cnn2c1NC(c1ccco1)CC2C(F)(F)F (stereo unspecified) | -11 | 0 | 7 | 0 | nt | nt
COC(=O)c1ccc(CN2CCC(c3nc4ccccc4[nH]3)CC2)cc1 | 23 | -1 | 4 | 1 | nt | nt
COc1ccc(-n2cc(C(=O)NCc3ccccn3)c3ccccc3c2=O)cc1 | 15 | -1 | -3 | 1 | nt | nt
COc1ccccc1N=C1NN=C(c2ccccc2OC)CS1 | 0 | -1 | -13 | 0 | nt | nt
O=C(O)CN1C(=O)/C(=C/c2ccc(I)o2)SC1=S | 55* | 6.7* | -2 | 0 | 0 | 0
Cc1cnc(N2CCC(N3CCOCC3)CC2)nc1NCCN(C(C)C)C(C)C | -9 | 6.7* | 1 | 0 | -1 | 6
CCOCCOC(=O)C1=C(C)NC2=C(C(=O)CC(c3cccs3)C2)C1c1coc2ccccc2c1=O (stereo unspecified) | 2 | -1 | 5 | 1 | nt | nt
Cc1cc(N(CC(=O)NC2CCCCC2)S(C)(=O)=O)ccc1Br | -9 | 8.1* | 7 | 0 | 1 | 10
CCOC(=O)CNS(=O)(=O)Cc1ccccc1 | 20 | 6.8* | 4 | 1 | 0 | -7
CN1C(=O)/C(=C2/Sc3ccccc3N2C)SC1=Nc1ccc(O)cc1 | 9 | 6.4* | -21 | 0 | 0 | -8
Cc1ccc(Nc2nc(N(C)C)nc3c2cnn3C)cc1C | 10 | 6.2* | -10 | 0 | 3 | 9
COc1ccc2oc(-c3ccccc3)c(C(=O)Nc3nccs3)c2c1 | -11 | 6.2* | 4 | 0 | 0 | -7
COCCCNC(=S)NC(=O)c1cccc([N+](=O)[O-])c1 | -11 | 0 | 0 | 0 | nt | nt
CCc1ccc(N2C(=O)NC(=O)/C(=C\c3cc(C)n(-c4cccnc4)c3C)C2=O)cc1 | -17 | -2 | 5 | 0 | nt | nt
COc1ccc(-n2nnc3c(N4CCN(C(=O)Cc5ccc(Cl)cc5)CC4)ncnc32)cc1 | 1 | 5.5* | 0 | 0 | 0 | -3
CCOCCCNC1CCN(c2ccc(NC(=O)c3cccc(Cl)c3)cc2)CC1 | 12 | 17* | 27 | 0 | 0 | 21
CCC(C)NCCOCCOc1ccc(C)cc1 (stereo unspecified) | 49 | 0 | 10 | 0 | nt | nt
Cc1ccc(-c2nc(-c3ccccc3)c(-c3ccc(C(=O)c4ccccc4)cc3)[nH]2)cc1 | -6 | 9.6* | -6 | 0 | 1 | 20
Cc1ccc(C(=O)Nc2ccc(C(=O)CN3C(=O)CSC3=O)cc2)cc1 | 24 | 5.8* | -2 | 0 | -1 | -4
O=C(c1cccc(Cl)c1)N1CCN(C2CCC(c3ccccc3)CC2)CC1 (stereo unspecified) | 39 | 0 | 4 | 0 | nt | nt
